Here are results for five compounds from PubChem BioAssay.

The subject of assay [1] is Human papillomavirus type 1a protein E7 (residues 44-93). The assay is described as follows: small molecules binding HPV E7 44-93 – biochemical, small-molecule microarray, residues 44-93, 635 nm fluorescence, primary screen (AID 1108).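 Also: E7 fragment applied at 1 µg/mL in TBST for 1 h at 4 C; score combines spot fluorescence with its signal to noise ratio.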 To be noted: fluorescence 635 nm, higher = more signal.
The nature of assay [2]: hepatitis C replication reporter changes, two-sided – Huh7 cells, luciferase reporter, HCV replication inhibitor project, primary screen (AID 1109).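 Also: huh7 hepatoma cells harbouring a luciferase neomycin HCV replicon reporter; luciferase luminescence as measure of HCV replicon replication; test concentration not given here.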 To be noted: Huh7 HCV replicon luciferase reporter, 48 h; higher = more signal.
Assay [3] has as its target Left-right determination factor 2 (Homo sapiens) (UniProt O00292). The assay is described as follows: small molecules binding LEFTY2 protein – biochemical, small-molecule microarray, 635 nm fluorescence scan, primary screen (AID 1110). To be noted: higher = more signal.
Assay [4] has as its target Calmodulin-1 (Homo sapiens) (UniProt P0DP23). The assay is described as follows: small molecules binding calmodulin-1 with EGTA – biochemical, small-molecule microarray, Cy5-labelled CALM1, profiling panel (AID 1111).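 Also: labelled calmodulin applied in Tris saline Tween buffer holding calcium plus EGTA and DTT.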 The following applies: Cy5-CALM1 binding fluorescence, higher = more signal.
Assay [5] shares this target. Nature of the assay: small molecules binding Ca-loaded calmodulin-1 – biochemical, small-molecule microarray, Cy5-labelled CALM1, plus calcium, artefact control for SMM control-protein annotation, profiling panel (AID 1112).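 Also: score merges spot fluorescence with signal to noise from triplicate slides.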 To be noted: Cy5-CALM1 binding fluorescence, higher = more signal.
Assay [6] in a line: probe aWnt5a binding to arrayed compounds – biochemical, biotinylated probe, 635/667 nm fluorescence, primary screen (AID 1113).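 Also: score merges 667 nm fluorescence intensity with signal-to-noise per printed feature.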 The following applies: small-molecule microarray, higher = more signal.
Assay [7] can be described thus: probe aShh binding to arrayed compounds – biochemical, biotinylated probe, 635/667 nm fluorescence, primary screen (AID 1114).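 Also: probe is biotin-labelled aShh protein from a stem cell growth factor screen; measures binding of labelled protein to compounds printed on the slide; score merges feature fluorescence at 667 nm with signal-to-noise.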 The following applies: small-molecule microarray, higher = more signal.
Assay [8] can be described thus: probe aNog binding to arrayed compounds – biochemical, biotinylated probe, 635/667 nm fluorescence, primary screen (AID 1115).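 Also: probe is biotinylated aNog protein used at 0.15 µg/mL for 1 h at 4 C; z-score combines 667 nm fluorescence of each spot with its signal to noise.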 To be noted: small-molecule microarray, higher = more signal.
Assay [9] concerns the target Torsin-1A-interacting protein 1 (Homo sapiens) (UniProt Q5JTV8). Nature of the assay: compound microarray binding of lysate hLAP1 – cell lysate, small-molecule microarray, COS7 lysate, 635/667 nm fluorescence, primary screen (AID 1116). To be noted: 635 nm fluorescence, higher = more signal.
Assay [10] deals with Alpha-bungarotoxin (Bungarus multicinctus) (UniProt P60615). The assay is described as follows: compounds binding labelled alpha-BTX control protein – biochemical, small-molecule microarray, Alexa647 label, 635/667 nm fluorescence, artefact control for SMM control protein annotation, profiling panel (AID 1117). To be noted: alpha-BTX-A647 binding fluorescence, higher = more signal.

For the next assay, the target named is Albumin (Bos taurus) (UniProt P02769). The assay is described as follows: compounds binding labelled BSA control protein – biochemical, small-molecule microarray, Alexa647 label, 635/667 nm fluorescence, artefact control for SMM control protein annotation, profiling panel (AID 1118).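 Also: score merges 667 nm emission intensity and signal-to-noise per printed compound spot.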 The following applies: BSA-A647 binding, fluorescence 635 nm, higher = more signal.

Assay [11] can be described thus: probe aXIP binding to arrayed compounds – biochemical, NeuroSMM set, 635/667 nm fluorescence, primary screen (AID 1119).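 Also: probe is the protein aXip251-270 applied at 1 µg/mL to compound-printed slides; binding of probe to printed compounds measured as 667 nm fluorescence plus signal to noise.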 To be noted: small-molecule microarray, higher = more signal, called active from +8 up or from −8 down.
Assay [12] can be described thus: probe aNOTCH3 binding on compound microarray – biochemical, small-molecule microarray, 635/667 nm fluorescence, primary screen (AID 1120).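 Also: probe is a biotin-tagged antibody raised against NOTCH3 rather than NOTCH3 protein; score merges spot fluorescence near 667 nm with spot signal to noise.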 The following applies: higher = more signal.
Assay [13] is described as follows: probe aNOTCH2 binding on compound microarray – biochemical, small-molecule microarray, 635/667 nm fluorescence, primary screen (AID 1121).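 Also: score merges feature fluorescence read at 667 nm with its signal to noise.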 The following applies: higher = more signal.
Assay [14] deals with Carbonic anhydrase 2 (Homo sapiens) (UniProt P00918). The assay is described as follows: compounds binding carbonic anhydrase 2 – biochemical, small-molecule microarray, Alexa647-labelled CAII, profiling panel (AID 1122). The following applies: CAII-A647 binding fluorescence, higher = more signal.
The nature of assay [15]: COS7 lysate on small-molecule microarray, probe aHis, 635 nm (AID 1123).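 Also: z-score combines 667nm fluorescence intensity with signal-to-noise per printed compound spot.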 The following applies: COS7 cell lysate, fluorescence, higher = more signal.
Assay [16] in a line: probe aLAP1 signal on lysate-treated microarray – cell lysate, small-molecule microarray, COS7 lysate, primary screen (AID 1124).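 Also: lysate comes from COS7 cells expressing LAP1 and is applied at 0.3 µg/mL; score merges spot fluorescence near 667 nm with signal-to-noise over triplicate slides.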 The following applies: probe aLAP1, fluorescence, higher = more signal.
A further assay deals with Sam68 (KHDRBS1). Nature of the assay: compounds binding KHDRBS1 protein – biochemical, small-molecule microarray, 635 nm fluorescence, primary screen (AID 1125).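 Also: score merges 667 nm channel intensity with signal to noise over triplicate slides.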 To be noted: higher = more signal.
The test system of assay [17] is Chordin-like protein 2 (CHRDL2). The assay is described as follows: compounds binding chordin-like 2 – biochemical, small-molecule microarray, 635 nm fluorescence, primary screen (AID 1126).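 Also: printed compound slides probed with Chrdl2 protein at 4 µg/mL for 1 h at 4 C; score merges 667 nm emission intensity with signal to noise over three replicate slides.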 To be noted: fluorescence 635 nm, higher = more signal.
Assay [18] concerns the target Concanavalin-A (Canavalia ensiformis) (UniProt P02866). The assay is described as follows: compounds binding concanavalin A lectin – biochemical, small-molecule microarray, Alexa647 label, 635 nm, artefact control for SMM control protein annotation, primary screen (AID 1127).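 Also: z combines 667 nm emission intensity with signal-to-noise across three replicate slides.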 To be noted: ConA-A647 binding fluorescence, higher = more signal.

Each structure is given as a SMILES string. The source made the active and inactive calls.

Torsin-1A-interacting protein 1 (Homo sapiens), sequence (Q5JTV8 whole entry, looked up): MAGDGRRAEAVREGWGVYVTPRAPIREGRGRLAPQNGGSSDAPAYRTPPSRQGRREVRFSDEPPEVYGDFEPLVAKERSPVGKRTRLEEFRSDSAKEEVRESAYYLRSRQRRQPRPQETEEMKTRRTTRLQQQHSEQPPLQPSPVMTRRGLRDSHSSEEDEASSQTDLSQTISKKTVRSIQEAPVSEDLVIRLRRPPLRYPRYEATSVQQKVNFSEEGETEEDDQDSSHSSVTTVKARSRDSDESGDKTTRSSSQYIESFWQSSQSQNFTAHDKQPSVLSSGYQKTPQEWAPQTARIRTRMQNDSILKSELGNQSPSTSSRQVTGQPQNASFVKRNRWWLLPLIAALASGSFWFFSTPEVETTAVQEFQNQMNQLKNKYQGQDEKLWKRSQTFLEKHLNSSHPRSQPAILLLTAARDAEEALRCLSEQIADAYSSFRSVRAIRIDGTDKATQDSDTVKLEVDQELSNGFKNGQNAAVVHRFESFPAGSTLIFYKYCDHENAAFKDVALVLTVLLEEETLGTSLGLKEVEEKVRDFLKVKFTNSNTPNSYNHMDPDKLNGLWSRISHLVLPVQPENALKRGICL
Left-right determination factor 2 (Homo sapiens), sequence (O00292 whole entry, looked up): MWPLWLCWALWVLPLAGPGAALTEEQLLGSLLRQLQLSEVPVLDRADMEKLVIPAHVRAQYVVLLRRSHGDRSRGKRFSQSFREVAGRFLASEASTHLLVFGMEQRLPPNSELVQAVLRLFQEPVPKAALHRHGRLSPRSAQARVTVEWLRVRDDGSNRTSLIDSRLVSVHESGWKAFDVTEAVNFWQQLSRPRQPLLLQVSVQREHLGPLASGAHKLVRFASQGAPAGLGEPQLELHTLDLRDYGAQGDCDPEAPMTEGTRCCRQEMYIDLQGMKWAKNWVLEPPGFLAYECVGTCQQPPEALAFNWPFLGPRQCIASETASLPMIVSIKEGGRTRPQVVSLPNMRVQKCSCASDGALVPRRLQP
Concanavalin-A (Canavalia ensiformis), sequence (P02866 whole entry, looked up): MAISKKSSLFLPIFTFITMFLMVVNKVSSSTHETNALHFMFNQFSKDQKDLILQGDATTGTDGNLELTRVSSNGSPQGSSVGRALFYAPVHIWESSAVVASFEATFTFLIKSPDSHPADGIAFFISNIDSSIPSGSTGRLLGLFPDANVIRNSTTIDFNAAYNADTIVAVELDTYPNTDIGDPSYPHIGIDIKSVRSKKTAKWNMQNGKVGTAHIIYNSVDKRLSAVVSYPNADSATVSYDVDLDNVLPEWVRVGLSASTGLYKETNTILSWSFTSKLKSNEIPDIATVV
Albumin (Bos taurus), sequence (P02769 whole entry, looked up): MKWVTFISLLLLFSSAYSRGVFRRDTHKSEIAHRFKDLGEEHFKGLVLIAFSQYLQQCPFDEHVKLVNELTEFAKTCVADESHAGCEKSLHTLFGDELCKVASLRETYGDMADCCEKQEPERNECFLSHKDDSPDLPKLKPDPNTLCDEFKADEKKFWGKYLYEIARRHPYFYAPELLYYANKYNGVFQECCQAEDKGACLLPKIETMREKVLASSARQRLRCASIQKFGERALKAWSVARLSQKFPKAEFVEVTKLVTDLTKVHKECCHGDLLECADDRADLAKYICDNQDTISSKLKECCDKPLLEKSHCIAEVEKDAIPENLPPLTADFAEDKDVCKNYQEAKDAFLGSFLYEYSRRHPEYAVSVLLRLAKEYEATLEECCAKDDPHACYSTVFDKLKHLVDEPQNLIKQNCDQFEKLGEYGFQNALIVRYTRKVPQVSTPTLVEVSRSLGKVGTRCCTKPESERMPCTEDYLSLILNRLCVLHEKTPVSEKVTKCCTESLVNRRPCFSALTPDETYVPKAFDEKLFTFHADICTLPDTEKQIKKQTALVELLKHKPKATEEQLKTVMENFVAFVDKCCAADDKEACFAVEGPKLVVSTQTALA
Alpha-bungarotoxin (Bungarus multicinctus), sequence (P60615 whole entry, looked up): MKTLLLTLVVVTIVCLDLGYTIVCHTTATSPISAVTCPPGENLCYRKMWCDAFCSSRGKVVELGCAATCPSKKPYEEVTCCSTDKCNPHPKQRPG

With `CO[C@H]1O[C@H](CO)[C@@H](OC(=O)c2ccc(Br)cc2)[C@@H]2OC(=O)[C@H](Cc3cccc(Br)c3)C/C=C/C[C@@H](Cc3cccc(Br)c3)C(=O)O[C@@H]12`, the composite z-score in [1] was 0.549; in assay [3], 0.985; in assay [4] it was 0.622; in [5] it was 0.0872; in assay [6] it was -0.113; in assay [7], 0.317. Moreover, the composite z-score was -0.172 in assay [8]; 0.323 in assay [9]; 0.867 in [10]; 0.695 in the assay with Albumin (Bos taurus); 0.119 in assay [12]; -0.0486 in [13]. Further, the composite z-score in [14] came out at 0.439; in [15], 0.806; in [16], 0.72; with Sam68 (KHDRBS1), 1.18; in assay [17], 0.511; in assay [18], 0.583. Further, the z-score in assay [2] was -2.15. The composite Z-score in assay [11] is 0.528 (inactive).

Turning to `CN(C)C(=O)[C@@]1(CCC(=O)OC(C)(C)C)N=C(c2ccc(OCCCO)cc2)O[C@H]1c1ccccc1N=[N+]=[N-]`, the composite z-score amounted to 1.54 in assay [1]; 0.494 in assay [3]; 1.61 in assay [4]; 0.727 in assay [5]; 0.0839 in assay [6]; 0.246 in assay [7]. The composite z-score is 0.948 in [8]; 2.15 in assay [9]; 2.63 in assay [10]; 1.03 with Albumin (Bos taurus); 0.315 in [12]; -0.0129 in assay [13]. Further, the composite z-score in [14] is 0.812; in assay [15], 3.31; in [16] it was 1.25; in the assay on Sam68 (KHDRBS1) it was 1.3; in assay [17] it was -0.18; in assay [18], 1.11. For the same compound, the z-score in [2] amounted to 1.58. In assay [11], the composite Z-score is 0.0421 (inactive).

Consider `COCCOC(=O)N1C(=O)[C@@]2(c3cc(C#CCCO)ccc31)[C@H](c1ccc(OCCO)cc1)N1[C@H](c3ccccc3)[C@H](c3ccccc3)OC(=O)[C@H]1[C@@H]2C(=O)N1CCc2cc(OC)c(OC)cc2C1`, for which the composite z-score was 1.39 in [1]; 0.503 in assay [3]; 0.759 in assay [4]; 0.215 in assay [5]; -0.124 in assay [6]; -0.0904 in [7]. The composite z-score in assay [8] is 0.0531; in assay [9], -0.0856; in assay [10], 0.642; with Albumin (Bos taurus) it was -0.627; in assay [12] it was 0.0893; in assay [13] it was -0.0731. Besides, the composite z-score in [14] is 0.239; in assay [15], 1.06; in assay [16], 1.48; in the assay on Sam68 (KHDRBS1) it was 1.31; in [17], 0.559; in assay [18], 1.08. In addition, the z-score in assay [2] was -1.12. The composite Z-score in assay [11] was 0.443 (inactive).

As for `OCc1ccc(-c2cc[n+](Cc3cccc(OC(F)(F)F)c3)cc2)cc1`, the composite z-score in assay [1] was 1.19; in assay [3], 1.36; in assay [4] it was -0.245; in assay [5], -0.196; in [6] it was -0.0006; in assay [7] it was -0.0146. Further, the composite z-score is 0.425 in assay [8]; 1.08 in [9]; 1.9 in assay [10]; 0.503 with Albumin (Bos taurus); 0.11 in assay [12]; -0.0254 in assay [13]. The composite z-score in assay [14] is 0.894; in [15] it was 0.813; in assay [16], 1.08; in the assay with Sam68 (KHDRBS1), 0.981; in [17], 1.49; in assay [18] it was 1.08. Moreover, the z-score in [2] is 0.717. In assay [11], the composite Z-score is 0.372 (inactive).

Consider `C=C(/C(=C/C[C@@H](OC(=O)c1ccncc1)c1cccc(OCCO)c1)c1cc(C(=O)OC)ccc1OC)C(C)C`, for which the composite z-score in [1] is 0.903; in [3] it was 0.521; in assay [4], 0.0576; in assay [5] it was -0.412; in [6], -0.101; in [7], 0.131. Besides, the composite z-score in [8] was 0.0051; in assay [9], 1.11; in [10], 0.462; with Albumin (Bos taurus), 0.482; in [12], 0.19; in [13], -0.0207. Besides, the composite z-score was 0.597 in [14]; 1.23 in assay [15]; 0.763 in [16]; 1.21 with Sam68 (KHDRBS1); 0.859 in [17]; 0.996 in [18]. Further, in [2], the z-score was -2.94. In addition, the composite Z-score in [11] is 0.25 (inactive).
